# Data reported in the supplement of paper PMC6555819.
# Experiments:
# Test in all cases: PBM binding z-score (relative to random genomic background probes); higher = stronger binding; sequences stand for … in GC…GCGATTGACAGCGTAGAATGAAGG
# [1] = system: FXR:RXRa (NR concentration 270 nM, RXRa partner concentration 90 nM)
# How it was run: (§1)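 Regression normalization was applied to scanned fluorescence from custom Agilent 4×180K protein-binding microarrays. Before scanning, arrays were incubated 1 h with ligand-free nuclear receptor dimers, and binding was detected with antibodies against each partner (one per run). Binding z-scores use the random background probes as reference.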
# [2] = system: LXRa:RXRa (NR concentration 270 nM, RXRa partner concentration 90 nM)
# How it was run: as §1
# [3] = system: LXRa homodimer (NR concentration 270 nM)
# How it was run: as §1
# [4] = system: LXRb:RXRa (NR concentration 270 nM, RXRa partner concentration 90 nM)
# How it was run: as §1
# [5] = system: LXRb homodimer (NR concentration 270 nM)
# How it was run: as §1
# [6] = system: PPARa:RXRa (NR concentration 270 nM, RXRa partner concentration 90 nM)
# How it was run: as §1
# [7] = system: PPARg:RXRa (NR concentration 180 nM, RXRa partner concentration 90 nM)
# How it was run: as §1
# [8] = system: PPARg:RXRa 270nM:90nM, anti-RXR (NR concentration 270 nM, RXRa partner concentration 90 nM)
# How it was run: as §1
# [9] = system: PPARg:RXRa 30nM:10nM, anti-RXR (NR concentration 30 nM, RXRa partner concentration 10 nM)
# How it was run: as §1
# [10] = system: PPARg:RXRa 90nM:30nM, anti-RXR (NR concentration 90 nM, RXRa partner concentration 30 nM)
# How it was run: as §1
# [11] = system: PPARg:RXRa DBDmut IVT, anti-RXR (DBD mutation: RXRa K156A/R161A, NR concentration 270 nM, RXRa partner concentration 90 nM)
# How it was run: as §1
# [12] = system: PPARg:RXRa IVT, anti-PPARg (NR concentration 270 nM, RXRa partner concentration 90 nM)
# How it was run: as §1
# [13] = system: PPARg DBDmut:RXRa IVT, anti-PPARg (DBD mutation: PPARg1 K132A/R137A, NR concentration 270 nM, RXRa partner concentration 90 nM)
# How it was run: as §1
# [14] = system: PPARg DBDmut IVT, anti-PPARg (DBD mutation: PPARg1 K132A/R137A, NR concentration 270 nM)
# How it was run: as §1
# [15] = system: PPARg homodimer (NR concentration 180 nM)
# How it was run: as §1
# [16] = system: PXR:RXRa (NR concentration 270 nM, RXRa partner concentration 90 nM)
# How it was run: as §1
# [17] = system: PXR homodimer (NR concentration 270 nM)
# How it was run: as §1
# [18] = system: RARa:RXR (NR concentration 270 nM, RXRa partner concentration 90 nM)
# How it was run: as §1
# [19] = system: RARa homodimer (NR concentration 270 nM)
# How it was run: as §1
# [20] = system: RARb:RXRa (NR concentration 270 nM, RXRa partner concentration 90 nM)
# How it was run: as §1
Sequence,PBM binding z-score [1],PBM binding z-score [2],PBM binding z-score [3],PBM binding z-score [4],PBM binding z-score [5],PBM binding z-score [6],PBM binding z-score [7],PBM binding z-score [8],PBM binding z-score [9],PBM binding z-score [10],PBM binding z-score [11],PBM binding z-score [12],PBM binding z-score [13],PBM binding z-score [14],PBM binding z-score [15],PBM binding z-score [16],PBM binding z-score [17],PBM binding z-score [18],PBM binding z-score [19],PBM binding z-score [20]
ATCTCTAAGTAACCAAGTTCAGTGAATGCCGAAC,0.436,0.569,0.843,0.518,0.349,0.397,-0.15,0.228,0.371,0.352,-0.304,0.256,0.36,0.891,0.71,1.3,1.61,0.788,0.561,1.16
CCTCAGAGGACAGAAGGTCAGAGCTGTCCGCTTT,1.31,1.63,-0.13,1.24,-0.707,2.19,0.358,0.634,-0.132,0.513,0.0276,0.424,-0.801,-2.11,1.69,1.66,-0.179,2.01,0.177,3.41
ACTAGCAGGACAAGTTTGGGTCACTCAAACAAAG,0.14,0.146,-0.00824,0.621,-0.0447,1.36,0.27,0.0968,-0.0869,-0.0203,0.129,0.867,0.113,-0.22,0.596,0.911,-0.116,1.47,-0.279,1.7
ATCTCTAGATAAAAGTTCAGTGAATCCCGAGGAT,0.0145,0.704,1.41,0.746,0.367,1.59,1.74,3.39,1.72,3.2,-0.00193,0.486,1.04,0.904,1.13,1.57,1.32,0.986,0.594,2.13
CAGCCTAAGTCAGGGCCAGTATAGGAGGAACGTT,-0.194,-0.51,-0.309,-0.69,-1.28,-0.483,0.0918,-0.709,-0.0751,-0.475,-0.358,-0.577,-1.05,-1.43,-0.193,-0.653,-0.125,-0.178,-0.484,-0.134
GCTTACGGGTCAAAGGCTATAGCATGAATAGAAT,5.51,3.89,0.00427,3.82,0.0561,6.01,7.81,6.86,5.03,6.55,3.78,4.33,0.463,0.898,1.36,3.22,0.0124,4.4,-0.0609,3.69
GCTAGTAGTTGAAAGGGCAACCGAATGATTCTCG,0.181,0.507,0.0629,0.605,-0.496,2.52,4.19,5.71,4.3,5.8,0.195,1.26,-0.638,-0.335,1.55,0.658,-0.0187,1.47,-1.01,1.88
TCTTGTAGATCAATGGAGGTTAAGAAAGTGCGCT,0.901,2.8,0.173,1.3,-0.0128,1.52,-0.31,1.5,2.83,2.18,2.04,1.57,0.0784,1.12,-0.199,2.58,0.0457,1.16,0.49,0.504
AGAATGAGGTTATTAAGGTCAGGGAATTGCGGTC,4.55,4.8,3.44,3.59,0.546,4.4,3.54,4.22,1.62,3.18,4.18,4.42,1.61,0.235,2.65,5.11,11.1,4.38,1.85,3.79
GCTGCTAGGTCAGCTGATGGTCAGCTAAAGCTCG,1.21,0.513,-0.477,0.0658,-1.13,1.58,0.146,1.01,-0.292,0.544,3.51,2.35,-1.32,-1.88,0.56,-0.015,-1.12,0.983,-1.22,3.57
TGTTGTAGATCAATAGAGGTTAAGAAAGTGCGCT,1.03,3.59,1.16,1.94,1.01,1.63,0.0938,0.944,0.473,0.795,-0.0957,0.893,1.29,1.09,1.38,3.29,0.289,1.76,1.61,1.01
TCATATAGGTAATACAGGTGGAAGTCGGCATCTA,1.45,1.49,0.307,0.555,0.553,1.31,1.07,2.33,3.98,3.14,4.03,2.31,1.36,0.905,0.801,0.571,0.602,0.763,1.5,0.515
GATACATGGTCAAGGCCAGAGTACGCGTATTGAT,-0.39,-0.622,-0.276,-0.463,-0.821,-0.215,0.872,0.016,0.162,0.303,0.0376,0.621,-0.439,0.11,-0.243,-0.158,-0.13,-0.204,-0.125,1.25
CCTCGGAGGAGAGAAGGTCAGAGCTGTCCGCTTT,0.811,0.874,-0.155,0.734,-0.806,1.62,-0.501,0.307,-0.994,-0.582,-0.223,-0.125,-1.3,-1.71,0.917,1.24,-0.114,1.74,-0.103,2.35
CCGAATAGGTTATGGGGCATTCAGGCAACGGTGA,0.575,0.686,-0.0267,1.02,-0.297,2.16,1.97,3.14,0.896,2.04,1.26,1.71,-0.226,-0.668,0.678,0.141,-0.0555,0.892,0.0562,1.27
